Inconclusive results are not listed. Where a call stands in place of a potency, no number is given. Unmarked numbers belong to inactive results. The source made the active and inactive calls. Unless noted, calls follow the shape of the dose curve; as a rule, active = well fitted curve in the direction sought with a large enough effect in the repeat runs; inconclusive = weak or mixed curves; inactive = no such curve, though single readings can be large; an effect the other way counts as inactive or inconclusive.
How the values were obtained:
[1] = qHTS assay to identify small molecule antagonists of the estrogen related receptor (ERR) signaling pathway from Tox21 library - cell viability counter screen (AID 1224834); also: nearly all actives have a fitted effect of over 30% in size
How it was run: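 CellTiter-Fluor fluorescence measured; ERR cells; 17.5 h compound incubation at 37 C; 30 min reagent step.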

[2] = qHTS assay to identify small molecule agonists of the constitutive androstane receptor (CAR) signaling pathway - cell viability counter screen (AID 1224836); also: nearly all actives have a fitted effect of over 45% in size
How it was run: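 Counter screen multiplexed with the CAR reporter readout: HepG2 cells co-transfected with hCAR and the CYP2B6-2.2kb construct receive a 15-concentration compound series and 0.75 uM PK11195 (final), then CellTiter-Fluor fluorescence is read after 23 h.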

[3] = qHTS assay to identify small molecule antagonists of the constitutive androstane receptor (CAR) signaling pathway - cell viability counter screen (AID 1224837); also: nearly all actives have a fitted effect of over 45% in size
How it was run: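 Using CellTiter-Fluor, viability is scored in HepG2 cells stably carrying hCAR and a 2.2kb CYP2B6 reporter after 23 hr compound exposure across 15 concentrations, with CITCO present at 50 nM.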

[4] = molecular target: Nuclear receptor subfamily 1 group I member 3 (Homo sapiens) (UniProt Q14994); test: qHTS assay to identify small molecule antagonists of the constitutive androstane receptor (CAR) signaling pathway (AID 1224838);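 also: HepG2 cells stably expressing hCAR with CYP2B6 luciferase reporter stimulated by CITCO; nearly all actives have a fitted effect of over 40% in size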
Nuclear receptor subfamily 1 group I member 3 (Homo sapiens), sequence (Q14994 whole entry, looked up): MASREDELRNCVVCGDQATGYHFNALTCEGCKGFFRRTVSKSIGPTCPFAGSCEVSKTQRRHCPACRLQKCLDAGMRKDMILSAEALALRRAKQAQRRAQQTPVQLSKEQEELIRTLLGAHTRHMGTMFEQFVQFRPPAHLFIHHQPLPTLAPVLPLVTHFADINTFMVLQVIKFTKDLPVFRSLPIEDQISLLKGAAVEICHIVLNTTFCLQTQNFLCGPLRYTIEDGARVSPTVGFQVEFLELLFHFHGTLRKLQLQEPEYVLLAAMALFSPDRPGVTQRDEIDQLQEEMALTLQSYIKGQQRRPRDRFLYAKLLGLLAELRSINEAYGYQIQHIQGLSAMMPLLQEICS
How it was run: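 Reporter luminescence was quantified after 24 h exposure of hCAR/CYP2B6-2.2kb double-stable HepG2 cells to compounds at 15 concentrations in the presence of 50 nM CITCO final.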

[5] = molecular target: Nuclear receptor subfamily 1 group I member 3 (Homo sapiens) (UniProt Q14994); test: qHTS assay to identify small molecule agonists of the constitutive androstane receptor (CAR) signaling pathway (AID 1224839); also: nearly all actives have a fitted effect of over 15% in size
How it was run: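 A 15-concentration quantitative screen uses HepG2 cells co-transfected stably with human CAR and CYP2B6-2.2kb reporter. Treatment lasts 24 h with 0.75 uM PK11195 final present; ONE-Glo luminescence is the signal.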

[6] = qHTS assay to identify small molecule antagonists of the estrogen related receptor signaling pathway with the pleiotropic PPARgamma coactivator (PGC) from Tox21 10K library - cell viability counter screen (AID 1224840; active = well fitted cell-killing curve with a large enough effect in the repeat runs, not every such curve was filed as active; also: nearly all actives have a fitted effect of over 40% in size)
How it was run: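 Here the PGC/ERR cells serve as a cytotoxicity control: they are exposed to compounds for 17.5 hours at 37 C, and live-cell signal is quantified using CellTiter-Fluor fluorescence.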

[7] = qHTS assay to identify small molecule antagonists of the estrogen related receptor signaling pathway with the pleiotropic PPARgamma coactivator (PGC) from Tox21 10K library (AID 1224841; call rule not given here; also: actives are mostly falling curves and most rising ones were filed inactive; nearly all actives have a fitted effect of over 50% in size)
How it was run: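 Each well held 2,000 PGC/ERR cells, pre-incubated six hours (37 C, 5% CO2). Test substances in DMSO were added by pin tool and left for 18 h at 37 C before luciferase detection by One-Glo.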

[8] = qHTS assay to identify small molecule agonists of the estrogen related receptor signaling pathway with the pleiotropic PPARgamma coactivator (PGC) from Tox21 10K library (AID 1224842); also: nearly all actives have a fitted effect of over 15% in size
How it was run: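 PGC/ERR reporter cell line, 2,000 cells per well, incubated 6 h at 37 C before 23 nL compound in DMSO was added. After 18 h at 37 C, One-Glo luminescence read following 30 min at room temperature.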

[9] = molecular target: Luciferin 4-monooxygenase (Photinus pyralis) (UniProt P08659); test: qHTS assay to identify small molecule inhibitors of firefly luciferase (AID 1224835); also: nearly all actives have a fitted effect of over 25% in size
Luciferin 4-monooxygenase (Photinus pyralis), sequence (P08659 whole entry, looked up): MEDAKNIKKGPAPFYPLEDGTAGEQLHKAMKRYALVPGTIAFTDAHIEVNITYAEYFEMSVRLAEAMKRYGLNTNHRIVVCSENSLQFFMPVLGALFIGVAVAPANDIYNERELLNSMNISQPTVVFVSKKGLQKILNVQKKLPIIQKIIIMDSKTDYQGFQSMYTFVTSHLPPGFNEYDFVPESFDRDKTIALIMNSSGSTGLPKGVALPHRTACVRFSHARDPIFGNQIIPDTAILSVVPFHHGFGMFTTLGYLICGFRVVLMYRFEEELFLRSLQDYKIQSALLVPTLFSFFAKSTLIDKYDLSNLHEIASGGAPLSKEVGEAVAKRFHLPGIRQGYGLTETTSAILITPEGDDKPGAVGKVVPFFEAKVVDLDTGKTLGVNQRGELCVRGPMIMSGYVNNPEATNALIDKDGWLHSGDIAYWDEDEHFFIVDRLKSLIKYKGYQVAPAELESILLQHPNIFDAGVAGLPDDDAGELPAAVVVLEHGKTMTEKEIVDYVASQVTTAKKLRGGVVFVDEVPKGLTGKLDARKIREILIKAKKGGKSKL
How it was run: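 Biochemical qHTS: compounds run as interplate titrations against purified firefly enzyme, with D-luciferin and ATP each at its KM concentration. Light output recorded by CCD imaging.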
Potency is read from the fitted curve at half-maximal effect.

Structure (SMILES)	Potency [1]	Potency [2]	Potency [3]	Potency [4]	Potency [5]	Potency [6]	Potency [7]	Potency [8]	Potency [9]
CCC(C(=O)OCCN(CC)CC)c1ccccc1 (stereo not given)	inactive	inactive	inactive	inactive	inactive	inactive	–	–	–
C[C@@H]1C[C@H]2[C@@H]3CCC4=CC(=O)C=C[C@]4(C)[C@@]3(F)[C@@H](O)C[C@]2(C)[C@@]1(O)C(=O)CO	inactive	inactive	inactive	–	inactive	inactive	–	–	–
CO[C@H]1C=CO[C@@]2(C)Oc3c(C)c(O)c4c(O)c(c5c(c4c3C2=O)=NC2(CCN(CC(C)C)CC2)N=5)NC(=O)/C(C)=C\C=C/[C@H](C)[C@H](O)[C@@H](C)[C@@H](O)[C@@H](C)[C@H](OC(C)=O)[C@@H]1C	47.5 µM (active)	53.3 µM (active)	47.5 µM (active)	inactive	inactive	53.3 µM (active)	23.8 µM (active)	inactive	–
CCOC(=O)[C@@H](C)Oc1ccc(Oc2nc3ccc(Cl)cc3o2)cc1	inactive	inactive	inactive	–	–	inactive	inactive	–	–
CCCCCCCCCCOS(=O)(=O)O	inactive	inactive	inactive	inactive	inactive	inactive	–	–	–
CC(C)CCCC(=O)O	inactive	inactive	inactive	–	–	inactive	inactive	–	–
NC(=O)Cn1c(=O)cc(CCN2CCN(c3nccc4sccc34)CC2)c2ccc(F)cc21	48.6 µM (active)	–	–	–	–	–	61.1 µM (active)	inactive	44.8 µM (active)
Nc1nc(Cl)nc2c1ncn2[C@@H]1O[C@H](CO)[C@@H](O)[C@@H]1F	inactive	inactive	inactive	–	–	inactive	–	–	–
O=C1NCCN1	inactive	inactive	inactive	–	–	inactive	inactive	–	–
O=C1OCCN1/N=C/c1ccc([N+](=O)[O-])o1	inactive	inactive	–	inactive	inactive	inactive	–	–	–
Brc1cc(-c2ccc(Br)c(Br)c2Br)cc(Br)c1Br	inactive	inactive	inactive	inactive	24 µM (active)	inactive	–	–	–
COC(=O)c1cc(S(N)(=O)=O)ccc1OC	inactive	inactive	–	inactive	inactive	inactive	inactive	–	–
O=C(Nc1ccccc1)Nc1ccccc1	inactive	inactive	inactive	inactive	4.88 µM (active)	inactive	inactive	10.9 µM (active)	–
CCC(C)=O	inactive	inactive	inactive	–	–	inactive	inactive	inactive	–
CO[C@H]1O[C@H](CO)[C@@H](O)[C@H](O)[C@H]1O	inactive	inactive	inactive	inactive	inactive	inactive	inactive	inactive	–
COCCOC	1.04 µM (active)	1.64 µM (active)	–	9.24 µM (active)	inactive	–	–	–	–
CN(C(=O)C(Cl)Cl)c1ccc(OC(=O)c2ccco2)cc1	inactive	inactive	inactive	inactive	inactive	inactive	–	–	–
NC(=O)Nc1ccc(Cl)c(Cl)c1	inactive	inactive	inactive	inactive	inactive	inactive	inactive	–	–
COC(=O)[C@@H]1CC2=CC(=O)CC[C@]2(C)[C@@]23O[C@@H]2C[C@@]2(C)[C@@H](CC[C@@]24CCC(=O)O4)[C@H]13	inactive	inactive	–	inactive	inactive	inactive	–	–	–
OCC1CC=CCC1 (stereo not given)	inactive	inactive	–	inactive	inactive	inactive	–	–	–
CCCCCCCCCCCCCCC[C@H](O)[C@@H](N)CO	inactive	inactive	inactive	inactive	inactive	inactive	–	–	–
CCc1cccc(N(C)C(N)=Nc2cccc3ccccc23)c1	inactive	inactive	inactive	inactive	inactive	inactive	–	–	–
CC(=O)Oc1ccc2c(c1)CC[C@@H]1[C@@H]2CC[C@]2(C)[C@@H](O)CC[C@@H]12	–	inactive	–	inactive	9.44 µM (active)	inactive	inactive	inactive	24.5 µM (active)
CCCCC(=O)O[C@]1(C(=O)CO)[C@@H](C)C[C@H]2[C@@H]3CCC4=CC(=O)C=C[C@]4(C)[C@@]3(F)[C@@H](O)C[C@@]21C	–	inactive	inactive	–	–	–	–	–	inactive
CC[C@@H]([C@H](C)O)n1ncn(-c2ccc(N3CCN(c4ccc(OC[C@@H]5CO[C@@](Cn6cncn6)(c6ccc(F)cc6F)C5)cc4)CC3)cc2)c1=O	9.44 µM (active)	–	–	inactive	inactive	–	–	–	–
CC(CCO)CCc1ccccc1 (stereo not given)	inactive	inactive	–	–	–	inactive	–	–	–
CCC(Cc1ccccc1)(C(=O)c1ccc(N2CCOCC2)cc1)N(C)C (stereo not given)	–	–	inactive	–	–	inactive	–	inactive	inactive
C/C=C/C=C/CCCCCCCO	–	inactive	–	–	–	–	–	–	inactive
c1cc[c]([Bi]([c]2ccccc2)[c]2ccccc2)cc1	–	inactive	inactive	inactive	15.4 µM (active)	inactive	–	inactive	inactive

Reference: PubChem BioAssay (Tox21)
